This is part of a sample that, as a whole, favours compounds with a hit. Of some 79,000 tested, about 15% had one in any assay. No stated cut-off is given here; in the data, active means growth inhibition above about 70%; inactive means the rest.
What was measured:
[1] = NCI Yeast Anticancer Drug Screen. Data for the rad52 strain (AID 147);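 further: 0% = growth of vehicle-treated control cultures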; conditions: S. cerevisiae rad52 mutant growth inhibition, active compounds read high
Procedure, shortened: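 DNA repair-defective yeast; compound exposure; growth scored against vehicle controls.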

[2] = NCI Yeast Anticancer Drug Screen. Data for the wt1 strain (AID 149);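 further: 0% = growth of vehicle-treated wt1 cultures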; conditions: S. cerevisiae wt1 strain (SPY 50644) growth inhibition, active compounds read high
Procedure, shortened: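 Each compound is tested on wt1 yeast and the loss of growth versus vehicle gives the inhibition value.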

[3] = NCI Yeast Anticancer Drug Screen. Data for the rad50EPP+ strain (AID 151);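 further: 0% = growth of vehicle-treated control cultures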; conditions: S. cerevisiae rad50 mutant strain, active compounds read high
Procedure, shortened: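 rad50EPP+ yeast treated with test compounds. Readout: growth vs vehicle control.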

[4] = NCI Yeast Anticancer Drug Screen. Data for the mgt1 strain (AID 153); conditions: S. cerevisiae mgt1 mutant growth inhibition, active compounds read high
Procedure, shortened: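 Growth inhibition relative to vehicle controls was scored for the mgt1 yeast strain after compound exposure.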

[5] = NCI Yeast Anticancer Drug Screen. Data for the rad50 strain (AID 155);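 further: 0% = growth of vehicle-only cultures of the same strain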; conditions: S. cerevisiae rad50 strain growth inhibition, active compounds read high
Procedure, shortened: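 Vehicle-treated cultures provide the reference for the growth inhibition reported for compound-exposed, repair-deficient yeast.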

[6] = NCI Yeast Anticancer Drug Screen. Data for the mec2-1 strain (AID 157); conditions: S. cerevisiae mec2-1 strain, active compounds read high
Procedure, shortened: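 Growth inhibition is read against vehicle-treated controls after compound exposure of the mec2-1 yeast strain, which is defective in DNA damage repair or cell cycle control.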

[7] = NCI Yeast Anticancer Drug Screen. Data for the rad14 strain (AID 159);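 further: 0% = growth of vehicle-treated control cultures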; conditions: S. cerevisiae rad14 strain growth inhibition, active compounds read high
Procedure, shortened: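 Inhibition of growth is reported for a repair-deficient yeast mutant following compound treatment, calculated relative to cultures that received vehicle.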

[8] = NCI Yeast Anticancer Drug Screen. Data for the sgs1 mgt1 strain (AID 161);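 further: 0% = growth of cultures given vehicle only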; conditions: S. cerevisiae sgs1 mgt1 strain, active compounds read high
Procedure, shortened: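 This yeast growth screen uses a strain with defined DNA-repair lesions; compound-treated growth is compared with vehicle-treated growth.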

[9] = NCI Yeast Anticancer Drug Screen. Data for the CLN2oe strain (AID 163);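 further: 0% = growth of vehicle-only control cultures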; conditions: S. cerevisiae CLN2oe strain, active compounds read high
Procedure, shortened: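 Compound-treated yeast; growth vs vehicle ctrl = % inhibition. Genetically altered strain (cell-cycle control).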

[10] = NCI Yeast Anticancer Drug Screen. Data for the cln2 rad14 strain (AID 165);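 further: 0% = growth equal to vehicle treated cultures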; conditions: S. cerevisiae cln2 rad14 strain, active compounds read high
Procedure, shortened: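 Growth inhibition, relative to vehicle-treated controls, is the read-out. The test organism is a yeast strain with defined genetic alterations, cln2 rad14.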

[11] = NCI Yeast Anticancer Drug Screen. Data for the bub3 strain (AID 167); conditions: S. cerevisiae bub3 mutant strain, active compounds read high
Procedure, shortened: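 Mutant yeast screening strain plus compound; vehicle-treated cultures serve as the 0% inhibition reference.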

[12] = NCI Yeast Anticancer Drug Screen. Data for the wt2 strain (AID 169); conditions: S. cerevisiae wt2 strain growth inhibition, active compounds read high
Procedure, shortened: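 Compound exposure of yeast; growth compared with vehicle controls; inhibition reported.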

[13] = NCI Yeast Anticancer Drug Screen. Data for the mlh1 strain (AID 171);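 further: 0% = growth of vehicle-treated control cultures of the same strain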; conditions: S. cerevisiae mlh1 strain growth inhibition, active compounds read high
Procedure, shortened: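 Compounds are applied to a genetically altered yeast strain, and its growth is compared with that of vehicle-treated cultures to give percent inhibition.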

[14] = NCI Yeast Anticancer Drug Screen. Data for the sgs1 strain (AID 173);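 further: 0% = growth of vehicle-only control cultures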; conditions: S. cerevisiae sgs1 mutant, active compounds read high
Procedure, shortened: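 Compounds applied to genetically altered yeast; growth compared with vehicle-treated cultures to give % inhibition.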

[15] = NCI Yeast Anticancer Drug Screen. Data for the mlh1 rad18 strain (AID 175); conditions: S. cerevisiae mlh1 rad18 strain growth inhibition, active compounds read high
Procedure, shortened: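 Cells of a genetically altered yeast strain, deficient in DNA damage repair, were treated with compound. Their growth was then compared with that of vehicle-treated cultures to give inhibition.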

[16] = NCI Yeast Anticancer Drug Screen. Data for the rad18 strain (AID 177); conditions: S. cerevisiae rad18 mutant growth inhibition, active compounds read high
Procedure, shortened: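 Compounds are applied to a repair-deficient yeast strain, and growth is compared with that of vehicle-treated cultures to give percent inhibition.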

[17] = at 5.0 µM (retest, dose inferred, filed as 0.5)
[18] = at 50.0 µM (retest, dose inferred, filed as 5.0)

Measured: growth inhibition

CCCCCCC1OCC(O)C(OCCCC)O1 (stereo not drawn)
inactive: [1]; at 1.2 µM -3% | [1]; at 3.7 µM -4% | [1]; at 11.0 µM -2% | [1]; at 33.0 µM -4% | [1]; at 100.0 µM -4% | [2]; at 1.2 µM -4% | [2]; at 3.7 µM -3% | [2]; at 11.0 µM -5% | [2]; at 33.0 µM -8% | [2]; at 100.0 µM -10% | [3]; at 1.2 µM -8% | [3]; at 3.7 µM -4% | [3]; at 11.0 µM 2% | [3]; at 33.0 µM 3% | [3]; at 100.0 µM 50% | [4]; at 1.2 µM -6% | [4]; at 3.7 µM -4% | [4]; at 11.0 µM -4% | [4]; at 33.0 µM -6% | [4]; at 100.0 µM -3% | [5]; at 1.2 µM -5% | [5]; at 3.7 µM -11% | [5]; [17] -15% | [5]; at 11.0 µM -4% | [5]; at 33.0 µM -3% | [5]; [18] 3% | [5]; at 50.0 µM -0.55% | [5]; at 100.0 µM 1% | [6]; at 1.2 µM -2% | [6]; at 3.7 µM -3% | [6]; [17] -11% | [6]; at 11.0 µM -2% | [6]; at 33.0 µM -5% | [6]; [18] -35% | [6]; at 50.0 µM -13.7% | [6]; at 100.0 µM -4% | [7]; at 1.2 µM -5% | [7]; at 3.7 µM -4% | [7]; at 11.0 µM -4% | [7]; at 33.0 µM -3% | [7]; at 100.0 µM 0% | [8]; [17] -4% | [8]; [18] 16% | [8]; at 50.0 µM 11.2% | [9]; at 1.2 µM -5% | [9]; at 3.7 µM -3% | [9]; at 11.0 µM -12% | [9]; at 33.0 µM -8% | [9]; at 100.0 µM -7% | [10]; [17] -10% | [10]; [18] 60% | [10]; at 50.0 µM 0.05% | [11]; at 1.2 µM -5% | [11]; at 3.7 µM -6% | [11]; [17] -6% | [11]; at 11.0 µM -8% | [11]; at 33.0 µM -10% | [11]; [18] 15% | [11]; at 50.0 µM -8.05% | [11]; at 100.0 µM -12% | [12]; at 1.2 µM -4% | [12]; at 3.7 µM -5% | [12]; at 11.0 µM -6% | [12]; at 33.0 µM -7% | [12]; at 100.0 µM -7% | [13]; at 1.2 µM 0% | [13]; at 3.7 µM -1% | [13]; at 11.0 µM 0% | [13]; at 33.0 µM 1% | [13]; at 100.0 µM 6% | [14]; at 1.2 µM -4% | [14]; at 3.7 µM -1% | [14]; at 11.0 µM 0% | [14]; at 33.0 µM 0% | [14]; at 100.0 µM 4% | [15]; [17] 2% | [15]; [18] -4% | [15]; at 50.0 µM -15.8% | [16]; at 1.2 µM -3% | [16]; at 3.7 µM 1% | [16]; at 11.0 µM -1% | [16]; at 33.0 µM -2% | [16]; at 100.0 µM 1%
